Activity calls are given as the source filed them.
Legend:
[1] = small molecules captured by biotinylated probe aFSTL3 – biochemical, small-molecule microarray, fluorescence 635/667, stem cell growth factor project, primary screen (AID 1064); details: higher = more signal;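 further: measures binding of the biotinylated anti-FSTL3 antibody to printed compounds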
[2] = binders from COS7 lysate, DM2A8 probe, primary screen, torsin A project, cell lysate, small-molecule microarray, fluorescence 635/667 (AID 1065); details: higher = more signal, COS7 lysate expressing mutant human TOR1A
[3] = small molecules captured by biotinylated probe aFGF2 – biochemical, small-molecule microarray, fluorescence 635/667, stem cell growth factor project, primary screen (AID 1067); details: higher = more signal;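 further: measures binding of biotinylated aFGF2 protein to printed compounds on slides; z-score merges feature fluorescence and signal-to-noise across triplicate slides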
[4] = small molecules captured by biotinylated probe aFGF10 – biochemical, small-molecule microarray, fluorescence 635/667, stem cell growth factor project, primary screen (AID 1071); details: higher = more signal;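 further: score merges 667 nm spot intensity and signal to noise from triplicate slides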
[5] = target: Neurogenic locus notch homolog protein 2 (Homo sapiens) (UniProt Q04721); test: small molecules binding Notch2 protein – biochemical, small-molecule microarray, 635 nm fluorescence, stem cell growth factors, primary screen (AID 1073); details: higher = more signal
Sequence of Neurogenic locus notch homolog protein 2 (Homo sapiens) (Q04721 whole entry, looked up, canonical isoform): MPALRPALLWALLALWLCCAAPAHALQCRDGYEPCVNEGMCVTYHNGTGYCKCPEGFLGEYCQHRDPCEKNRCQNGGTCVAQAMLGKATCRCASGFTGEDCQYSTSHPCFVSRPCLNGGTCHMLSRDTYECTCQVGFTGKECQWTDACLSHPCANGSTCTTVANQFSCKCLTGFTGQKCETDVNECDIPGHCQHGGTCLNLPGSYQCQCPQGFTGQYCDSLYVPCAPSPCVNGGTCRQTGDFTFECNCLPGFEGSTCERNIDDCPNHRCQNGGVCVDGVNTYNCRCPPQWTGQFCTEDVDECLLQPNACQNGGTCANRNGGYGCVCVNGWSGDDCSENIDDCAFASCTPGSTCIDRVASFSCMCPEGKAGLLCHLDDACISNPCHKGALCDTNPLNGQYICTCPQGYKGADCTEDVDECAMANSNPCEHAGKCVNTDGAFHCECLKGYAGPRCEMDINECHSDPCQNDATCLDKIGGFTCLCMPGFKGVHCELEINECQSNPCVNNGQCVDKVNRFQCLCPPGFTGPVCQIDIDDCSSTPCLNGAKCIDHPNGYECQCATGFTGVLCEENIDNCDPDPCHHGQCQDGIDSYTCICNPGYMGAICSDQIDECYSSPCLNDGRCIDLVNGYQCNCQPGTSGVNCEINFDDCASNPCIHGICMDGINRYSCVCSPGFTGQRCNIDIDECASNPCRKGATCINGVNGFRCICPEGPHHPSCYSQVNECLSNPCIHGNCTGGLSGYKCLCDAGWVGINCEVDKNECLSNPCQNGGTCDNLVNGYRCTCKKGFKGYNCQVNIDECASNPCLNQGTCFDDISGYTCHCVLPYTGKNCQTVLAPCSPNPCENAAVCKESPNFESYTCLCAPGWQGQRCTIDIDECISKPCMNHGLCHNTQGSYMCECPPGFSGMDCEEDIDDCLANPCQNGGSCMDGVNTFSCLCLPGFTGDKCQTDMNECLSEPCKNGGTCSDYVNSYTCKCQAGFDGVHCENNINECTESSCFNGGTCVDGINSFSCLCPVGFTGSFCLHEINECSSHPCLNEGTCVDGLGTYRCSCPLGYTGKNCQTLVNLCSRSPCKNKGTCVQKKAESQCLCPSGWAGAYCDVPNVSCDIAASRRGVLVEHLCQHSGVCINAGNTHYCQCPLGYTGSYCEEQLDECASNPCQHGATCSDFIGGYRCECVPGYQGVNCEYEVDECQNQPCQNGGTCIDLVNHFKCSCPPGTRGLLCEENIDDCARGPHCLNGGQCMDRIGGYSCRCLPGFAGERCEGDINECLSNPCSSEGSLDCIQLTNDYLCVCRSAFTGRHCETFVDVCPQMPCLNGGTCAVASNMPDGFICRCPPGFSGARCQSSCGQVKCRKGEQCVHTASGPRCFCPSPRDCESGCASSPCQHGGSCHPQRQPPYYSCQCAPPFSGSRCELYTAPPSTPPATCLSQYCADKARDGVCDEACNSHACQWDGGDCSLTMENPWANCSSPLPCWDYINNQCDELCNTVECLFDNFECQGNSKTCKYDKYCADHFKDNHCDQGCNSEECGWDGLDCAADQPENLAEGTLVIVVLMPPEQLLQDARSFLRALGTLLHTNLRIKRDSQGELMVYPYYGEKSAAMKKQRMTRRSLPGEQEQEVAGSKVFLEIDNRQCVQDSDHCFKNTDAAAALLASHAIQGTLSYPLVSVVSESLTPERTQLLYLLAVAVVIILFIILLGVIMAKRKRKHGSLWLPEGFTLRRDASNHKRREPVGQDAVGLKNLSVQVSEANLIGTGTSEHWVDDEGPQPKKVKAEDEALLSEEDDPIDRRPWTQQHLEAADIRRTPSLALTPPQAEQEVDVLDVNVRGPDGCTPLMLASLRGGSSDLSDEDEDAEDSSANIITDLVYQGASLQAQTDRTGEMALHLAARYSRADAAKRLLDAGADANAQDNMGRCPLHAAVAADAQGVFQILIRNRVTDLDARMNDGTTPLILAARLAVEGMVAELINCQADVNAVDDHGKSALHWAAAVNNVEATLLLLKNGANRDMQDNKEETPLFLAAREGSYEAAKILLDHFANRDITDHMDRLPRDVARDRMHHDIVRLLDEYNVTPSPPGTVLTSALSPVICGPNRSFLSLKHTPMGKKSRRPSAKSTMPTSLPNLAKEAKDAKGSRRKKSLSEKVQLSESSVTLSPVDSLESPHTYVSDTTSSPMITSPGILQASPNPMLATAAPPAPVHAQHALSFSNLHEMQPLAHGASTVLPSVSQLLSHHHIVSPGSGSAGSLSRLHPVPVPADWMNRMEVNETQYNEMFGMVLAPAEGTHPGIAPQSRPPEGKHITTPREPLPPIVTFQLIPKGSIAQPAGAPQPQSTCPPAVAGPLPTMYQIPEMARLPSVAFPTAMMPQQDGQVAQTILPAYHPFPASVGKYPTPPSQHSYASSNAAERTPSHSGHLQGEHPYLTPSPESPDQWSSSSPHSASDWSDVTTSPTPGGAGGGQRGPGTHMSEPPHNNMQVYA

[6] = target: Pro-neuregulin-1, membrane-bound isoform (Homo sapiens) (UniProt Q02297); test: small molecules binding neuregulin-1 protein – biochemical, small-molecule microarray, fluorescence 635/667, psychiatric disease protein project, primary screen (AID 1075); details: NRG1 binding, 635 nm fluorescence, higher = more signal;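 further: score combines 667 nm spot fluorescence with signal to noise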
[7] = test system: Neuregulin-1 EGF-like domain; test: small molecules binding NRG1 EGF domain – biochemical, small-molecule microarray, 635 nm fluorescence, primary screen (AID 1081); details: higher = more signal;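 further: binding of the protein to compounds printed on small-molecule microarray slides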
[8] = FRG1 expression reporter modulators in myotubes – cell-based, C2C12 myotubes, firefly/Renilla luciferase, luminescence, FRG1 inhibition for FSHD, primary screen (AID 1084); details: FRG1 promoter luciferase, higher = more signal, called active from +8 up or from −8 down
[9] = small molecules captured by biotinylated probe aFST – biochemical, small-molecule microarray, fluorescence 635/667, stem cell growth factor project, primary screen (AID 1086); details: higher = more signal;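 further: score merges 667 nm fluorescence with signal-to-noise of each printed compound spot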
[10] = binders of probe aHhip on microarray, primary screen, stem cell growth factor project, biochemical, small-molecule microarray, fluorescence 635/667 (AID 1087); details: higher = more signal;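 further: score merges spot fluorescence at 667nm with spot signal to noise ratio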
[11] = test system: PRMT1 (protein arginine N-methyltransferase 1); test: small molecules binding arginine methyltransferase PRMT1 – biochemical, small-molecule microarray, 635 nm fluorescence, primary screen (AID 1088); details: higher = more signal;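 further: binding of Prmt1 protein to compounds spotted on small-molecule microarray slides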
[12] = growth effects on S. cerevisiae YJM789 – YJM789 clinical isolate, OD600, 24 h, basal, primary screen (AID 1089); details: higher = more signal, called active from +8 up or from −8 down;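 further: growth of clinical yeast isolate S. cerevisiae YJM 789 seeded 1000 cells per well; test concentration not given here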
[13] = S. pombe growth modifiers, basal conditions – strain 972, OD600, 24 h, no modulator, primary screen (AID 1090);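 further: basal condition with compound alone and no growth modifier present; test concentration not given here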; details: S. pombe 972 growth, higher = more signal, called active from +8 up or from −8 down
[14] = budding yeast growth modifiers under rapamycin – strain BY4716, OD600, 96 h, primary screen (AID 1091); further: test concentration not given here; details: S. cerevisiae BY4716 + rapamycin, higher = more signal, called active from +8 up or from −8 down
[15] = target: Torsin-1A-interacting protein 2 (Homo sapiens) (UniProt Q8NFQ8); test: small molecules binding lysate-expressed LULL1 – cell lysate, human LULL1 lysate, 635/667 nm fluorescence, primary screen (AID 1092); details: small-molecule microarray, hLULL1 lysate binding, 635 nm fluorescence; higher = more signal;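 further: probe is lysate of COS7 cells overexpressing human LULL1; score merges per-feature 667 nm fluorescence with signal-to-noise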
[16] = optical density change of DRC41 E. coli – strain DRC41, OD650, 24 h, E. coli filamentation project, primary screen (AID 1093);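 further: MC1000 strain lacking acrAB efflux and sulA so SOS filamentation is blocked; test concentration not given here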; details: E. coli DRC41 growth, higher = more signal, called active from +8 up or from −8 down
[17] = probe aLefty2 binding to arrayed compounds – biochemical, biotinylated probe, 635/667 nm fluorescence, primary screen (AID 1094); details: small-molecule microarray, higher = more signal;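 further: score merges spot fluorescence near 667 nm with spot signal-to-noise ratio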
[18] = test system: Noggin (protein binding on small-molecule microarray); test: small molecules binding Noggin protein – biochemical, 635/667 nm fluorescence, primary screen (AID 1095); details: 635 nm fluorescence, higher = more signal;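 further: score merges 667 nm feature fluorescence with signal to noise over triplicate slides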
[19] = target: Neurogenic locus notch homolog protein 3 (Homo sapiens) (UniProt Q9UM47); test: small molecules binding NOTCH3 protein – biochemical, 635/667 nm fluorescence, primary screen (AID 1096); details: small-molecule microarray, 635 nm fluorescence, higher = more signal
Sequence of Neurogenic locus notch homolog protein 3 (Homo sapiens) (Q9UM47 whole entry, looked up): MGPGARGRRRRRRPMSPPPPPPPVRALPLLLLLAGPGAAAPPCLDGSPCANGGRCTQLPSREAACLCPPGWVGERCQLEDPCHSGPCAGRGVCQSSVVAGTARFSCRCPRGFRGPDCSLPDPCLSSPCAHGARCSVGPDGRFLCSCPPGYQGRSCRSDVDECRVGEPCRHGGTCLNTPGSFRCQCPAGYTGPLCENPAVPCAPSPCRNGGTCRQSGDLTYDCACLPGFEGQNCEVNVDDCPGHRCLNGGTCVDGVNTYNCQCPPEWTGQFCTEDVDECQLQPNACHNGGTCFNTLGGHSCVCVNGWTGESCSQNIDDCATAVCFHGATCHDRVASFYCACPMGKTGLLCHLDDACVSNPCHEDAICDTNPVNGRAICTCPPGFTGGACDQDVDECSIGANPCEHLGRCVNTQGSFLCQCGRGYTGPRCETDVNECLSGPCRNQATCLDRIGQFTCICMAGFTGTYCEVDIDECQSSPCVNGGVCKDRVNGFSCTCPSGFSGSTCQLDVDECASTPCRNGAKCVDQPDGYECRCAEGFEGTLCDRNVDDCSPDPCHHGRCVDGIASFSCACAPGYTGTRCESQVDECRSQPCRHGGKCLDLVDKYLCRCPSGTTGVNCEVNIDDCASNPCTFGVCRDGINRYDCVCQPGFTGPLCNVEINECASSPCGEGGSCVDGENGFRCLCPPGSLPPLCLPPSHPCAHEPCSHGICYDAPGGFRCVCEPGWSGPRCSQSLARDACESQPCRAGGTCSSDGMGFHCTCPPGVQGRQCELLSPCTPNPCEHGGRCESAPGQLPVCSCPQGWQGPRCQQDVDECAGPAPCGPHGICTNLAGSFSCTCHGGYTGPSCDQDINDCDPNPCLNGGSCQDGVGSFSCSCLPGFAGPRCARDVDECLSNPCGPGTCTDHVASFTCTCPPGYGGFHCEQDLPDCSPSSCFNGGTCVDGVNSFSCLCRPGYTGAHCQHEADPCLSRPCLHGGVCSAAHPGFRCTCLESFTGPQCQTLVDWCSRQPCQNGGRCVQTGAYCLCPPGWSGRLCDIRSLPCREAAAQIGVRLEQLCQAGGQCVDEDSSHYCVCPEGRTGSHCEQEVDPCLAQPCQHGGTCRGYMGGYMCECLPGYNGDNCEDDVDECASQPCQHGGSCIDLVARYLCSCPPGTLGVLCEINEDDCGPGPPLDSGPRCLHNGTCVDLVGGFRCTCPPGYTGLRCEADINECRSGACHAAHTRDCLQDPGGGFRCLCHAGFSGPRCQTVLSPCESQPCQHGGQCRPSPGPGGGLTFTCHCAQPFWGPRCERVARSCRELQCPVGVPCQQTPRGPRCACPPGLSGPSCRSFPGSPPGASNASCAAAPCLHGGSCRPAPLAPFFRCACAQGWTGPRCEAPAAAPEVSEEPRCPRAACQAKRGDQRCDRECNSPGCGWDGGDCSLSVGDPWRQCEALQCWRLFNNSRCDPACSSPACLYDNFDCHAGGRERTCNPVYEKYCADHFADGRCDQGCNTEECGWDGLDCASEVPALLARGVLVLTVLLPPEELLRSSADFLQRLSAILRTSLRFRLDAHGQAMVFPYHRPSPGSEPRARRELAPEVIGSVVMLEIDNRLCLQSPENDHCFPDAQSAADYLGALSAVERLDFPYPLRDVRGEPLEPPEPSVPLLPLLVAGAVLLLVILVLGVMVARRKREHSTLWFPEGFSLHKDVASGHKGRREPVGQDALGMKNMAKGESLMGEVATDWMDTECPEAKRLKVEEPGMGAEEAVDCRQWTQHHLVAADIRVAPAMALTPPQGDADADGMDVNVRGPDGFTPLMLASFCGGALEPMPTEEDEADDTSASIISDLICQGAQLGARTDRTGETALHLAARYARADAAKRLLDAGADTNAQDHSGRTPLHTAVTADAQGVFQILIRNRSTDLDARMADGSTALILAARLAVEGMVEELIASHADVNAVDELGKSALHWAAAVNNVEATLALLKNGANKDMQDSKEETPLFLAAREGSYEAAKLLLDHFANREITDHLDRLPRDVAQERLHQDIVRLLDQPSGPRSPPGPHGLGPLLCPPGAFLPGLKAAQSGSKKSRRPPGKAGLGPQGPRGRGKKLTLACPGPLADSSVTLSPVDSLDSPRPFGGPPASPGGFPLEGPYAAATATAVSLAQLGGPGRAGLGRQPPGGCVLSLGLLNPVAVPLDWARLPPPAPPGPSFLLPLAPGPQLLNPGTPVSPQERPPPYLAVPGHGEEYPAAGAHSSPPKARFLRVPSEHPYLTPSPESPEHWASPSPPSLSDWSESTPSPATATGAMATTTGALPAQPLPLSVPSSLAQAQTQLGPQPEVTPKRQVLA

[20] = probe aEGFR binding to arrayed compounds – biochemical, biotinylated probe, 635/667 nm fluorescence, primary screen (AID 1097); details: small-molecule microarray, higher = more signal;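 further: probe is a biotinylated anti-EGFR antibody binding compounds printed on slides; score combines fluorescence near 667 nm and signal to noise of each spot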

Row | Compound | composite z-score [1] | composite z-score [2] | composite z-score [3] | composite z-score [4] | composite z-score [5] | composite z-score [6] | composite z-score [7] | z-score [8] | composite z-score [9] | composite z-score [10] | composite z-score [11] | z-score [12] | z-score [13] | z-score [14] | composite z-score [15] | z-score [16] | composite z-score [17] | composite z-score [18] | composite z-score [19] | composite z-score [20]
1 | CC(=O)OC[C@H]1O[C@H](CC=NO[C@@H](C)c2cn([C@H](CO)Cc3ccccc3)nn2)C=C[C@@H]1OC(C)=O | -0.513 | 0.386 | -0.104 | 0.649 | 0.804 | 1.24 | 0.732 | 0.386 (inactive) | 0.275 | 0.225 | 1.56 | -0.283 (inactive) | -0.359 (inactive) | -0.346 (inactive) | 0.96 | -0.477 (inactive) | -0.0137 | 0.336 | 0.55 | 0.0035
2 | O=C1CCCC=C1C(O)c1ccc([N+](=O)[O-])cc1 (stereo not given) | -0.396 | 0.267 | -0.187 | 0.535 | 0.254 | -0.832 | -0.0876 | 0.925 (inactive) | -0.315 | -0.355 | 0.0679 | -0.293 (inactive) | 0.0434 (inactive) | -0.289 (inactive) | -0.33 | 0.999 (inactive) | -0.114 | 0.111 | 0.273 | 0.613
3 | CC(CCN1CCCc2nc(C)c(C)cc21)=NO[C@H](C)c1cn([C@H](CO)Cc2ccccc2)nn1 | -0.303 | 0.455 | -0.0568 | 0.545 | 0.531 | 0.0463 | 1.03 | 1.53 (inactive) | 0.64 | -0.236 | 1.56 | 1.09 (inactive) | 0.374 (inactive) | 0.399 (inactive) | 0.894 | -0.748 (inactive) | -0.0441 | 0.633 | 1.01 | 0.0386
4 | COC(=O)CC=C[C@@H](C)[C@@H](C=NOC[C@@H](O)COCc1ccco1)OC | -0.663 | 2.07 | -0.225 | -0.813 | -1.05 | -0.209 | 0.532 | 0.103 (inactive) | -0.466 | -0.164 | 0.302 | -0.0605 (inactive) | -0.543 (inactive) | 0.225 (inactive) | 0.378 | -0.255 (inactive) | -0.336 | 1.49 | -0.456 | -0.132
5 | C[C@@H](c1ccccc1)N1C(=O)[C@H]2[C@H]3[C@H](O)[C@H](O)CC(=NOC[C@@H](O)COCc4ccco4)[C@H]3CC[C@H]2C1=O | -0.605 | 2.38 | -0.212 | -0.363 | -0.206 | -0.438 | 0.919 | 0.652 (inactive) | 0.039 | -0.0994 | 0.559 | 0.342 (inactive) | 0.453 (inactive) | -0.0348 (inactive) | -1.07 | -0.378 (inactive) | -0.0772 | 0.412 | -0.233 | -0.164
6 | COC(=O)CC=C[C@@H](C)[C@@H](C=NOC(C)CN1CCCc2nc(C)c(C)cc21)NS(=O)(=O)c1ccc(C)cc1 (stereo not given in full) | -0.0882 | 0.296 | -0.0202 | 0.469 | 0.699 | 0.257 | 0.665 | 0.562 (inactive) | 0.316 | 0.809 | 1.3 | 0.207 (inactive) | 0.12 (inactive) | -0.0152 (inactive) | 1.05 | 0.644 (inactive) | 0.156 | 0.629 | 0.812 | -0.0158
7 | COC(=O)CC=C[C@@H](C)[C@@H](C=NOC[C@@H](C)[C@H](OCc1ccccc1)C(C)C)NS(=O)(=O)c1ccc(C)cc1 | -0.433 | 0.142 | -0.0633 | -0.0494 | -0.801 | -0.267 | -0.332 | 0.539 (inactive) | -0.0646 | -0.0003 | 0.123 | -0.161 (inactive) | 1.53 (inactive) | 0.227 (inactive) | 0.0335 | -1.42 (inactive) | -0.27 | 0.452 | -1.44 | -0.142
8 | CO[C@@H]1COC(=O)CC=C[C@H](C)[C@H](OC)COC(=O)[C@@H]2CCCN2C(=O)CC=C[C@H]1C | -0.811 | 1.74 | -0.196 | 0.0967 | -0.271 | -0.285 | 0.158 | -0.331 (inactive) | 0.0991 | -0.166 | 0.684 | 0.0396 (inactive) | -0.719 (inactive) | -0.249 (inactive) | -0.722 | 0.127 (inactive) | -0.225 | 1.78 | -0.128 | 0.153
9 | CC(C)[C@H](NC(=O)OC(C)(C)C)[C@@H](O)CC(=O)C(C)(C)C | -0.507 | 0.205 | 0.0103 | 0.209 | 0.541 | -0.144 | -0.295 | 0.46 (inactive) | 0.0986 | 0.107 | -0.377 | 0.24 (inactive) | 0.0646 (inactive) | 0.552 (inactive) | 0.0487 | 0.782 (inactive) | -0.215 | 0.838 | -0.0208 | 0.0514
10 | CC(=O)OC[C@H]1O[C@H](CC=NOC(C)CN2CCCCc3nc(C)c(C)cc32)C=C[C@@H]1OC(C)=O (stereo not given in full) | -0.349 | 2.35 | -0.071 | 0.325 | 0.965 | 0.0843 | 0.978 | 0.851 (inactive) | 0.0013 | 0.158 | 1.54 | -0.814 (inactive) | -0.0245 (inactive) | -0.151 (inactive) | 1.51 | 0.522 (inactive) | 0.176 | 1.13 | 1.01 | 0.43

Source: PubChem BioAssay
